Tests used:
[1] = molecular target: ALK tyrosine kinase receptor (Homo sapiens) (UniProt Q9UM73); conditions: at 10 µM
[2] = molecular target: T1, Activin receptor type-1B (Homo sapiens) (UniProt P36896); conditions: at 1 µM
T1 sequence (whole entry): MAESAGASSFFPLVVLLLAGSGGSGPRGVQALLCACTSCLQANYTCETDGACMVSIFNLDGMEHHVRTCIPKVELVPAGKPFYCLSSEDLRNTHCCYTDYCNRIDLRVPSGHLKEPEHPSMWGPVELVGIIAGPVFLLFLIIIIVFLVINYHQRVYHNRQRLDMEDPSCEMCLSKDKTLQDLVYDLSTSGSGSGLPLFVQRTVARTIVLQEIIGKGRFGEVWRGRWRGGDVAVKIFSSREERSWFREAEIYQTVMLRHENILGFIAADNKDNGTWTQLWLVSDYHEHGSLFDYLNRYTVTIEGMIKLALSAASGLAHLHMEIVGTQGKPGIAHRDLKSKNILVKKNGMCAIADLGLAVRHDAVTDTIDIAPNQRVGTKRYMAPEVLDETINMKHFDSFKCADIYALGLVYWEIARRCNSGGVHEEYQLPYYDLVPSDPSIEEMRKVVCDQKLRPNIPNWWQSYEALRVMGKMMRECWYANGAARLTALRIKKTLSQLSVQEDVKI

[3] = molecular target: T1, Activin receptor type-1B (Homo sapiens); conditions: at 10 µM
[4] = molecular target: T2, AMP-activated protein kinase (AMPK) alpha-1/beta-1/gamma-1 (Homo sapiens) (UniProt P54619+Q9Y478+Q13131); conditions: at 1 µM
T2 sequence (P54619 whole entry): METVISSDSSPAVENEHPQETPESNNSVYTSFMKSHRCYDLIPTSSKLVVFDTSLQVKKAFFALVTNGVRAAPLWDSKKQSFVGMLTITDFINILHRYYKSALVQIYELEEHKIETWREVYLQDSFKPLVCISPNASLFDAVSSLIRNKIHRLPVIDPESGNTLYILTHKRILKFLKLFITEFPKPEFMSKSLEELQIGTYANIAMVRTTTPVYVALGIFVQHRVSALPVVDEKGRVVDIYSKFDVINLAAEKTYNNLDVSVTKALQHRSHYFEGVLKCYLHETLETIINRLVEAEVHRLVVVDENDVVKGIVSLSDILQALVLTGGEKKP
T2 sequence (Q13131 whole entry partner): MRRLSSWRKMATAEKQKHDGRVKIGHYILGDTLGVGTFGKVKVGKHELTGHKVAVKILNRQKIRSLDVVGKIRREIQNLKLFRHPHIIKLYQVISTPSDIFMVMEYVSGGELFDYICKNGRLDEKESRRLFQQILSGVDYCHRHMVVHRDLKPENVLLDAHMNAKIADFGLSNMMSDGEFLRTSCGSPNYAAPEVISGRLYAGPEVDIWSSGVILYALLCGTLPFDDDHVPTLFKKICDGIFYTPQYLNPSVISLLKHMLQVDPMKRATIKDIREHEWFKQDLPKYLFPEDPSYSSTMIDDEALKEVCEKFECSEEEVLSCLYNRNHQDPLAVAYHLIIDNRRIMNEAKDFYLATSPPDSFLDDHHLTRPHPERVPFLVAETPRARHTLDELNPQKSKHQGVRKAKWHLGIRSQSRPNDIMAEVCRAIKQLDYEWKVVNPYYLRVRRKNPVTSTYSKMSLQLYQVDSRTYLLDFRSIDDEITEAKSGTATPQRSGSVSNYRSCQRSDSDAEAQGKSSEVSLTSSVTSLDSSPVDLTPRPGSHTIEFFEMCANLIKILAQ
T2 sequence (Q9Y478 2-270 partner limits assumed): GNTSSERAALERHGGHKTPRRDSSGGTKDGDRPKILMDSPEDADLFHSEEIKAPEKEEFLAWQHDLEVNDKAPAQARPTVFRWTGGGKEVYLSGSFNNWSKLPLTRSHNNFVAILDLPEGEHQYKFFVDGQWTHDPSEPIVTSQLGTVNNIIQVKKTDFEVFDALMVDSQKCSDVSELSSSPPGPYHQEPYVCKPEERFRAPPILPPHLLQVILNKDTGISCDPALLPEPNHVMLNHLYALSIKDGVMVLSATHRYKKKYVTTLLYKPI

[5] = molecular target: T2, AMP-activated protein kinase (AMPK) alpha-1/beta-1/gamma-1 (Homo sapiens); conditions: at 10 µM
[6] = molecular target: T3, NUAK family SNF1-like kinase 1 (Homo sapiens) (UniProt O60285); conditions: at 10 µM
T3 sequence (whole entry): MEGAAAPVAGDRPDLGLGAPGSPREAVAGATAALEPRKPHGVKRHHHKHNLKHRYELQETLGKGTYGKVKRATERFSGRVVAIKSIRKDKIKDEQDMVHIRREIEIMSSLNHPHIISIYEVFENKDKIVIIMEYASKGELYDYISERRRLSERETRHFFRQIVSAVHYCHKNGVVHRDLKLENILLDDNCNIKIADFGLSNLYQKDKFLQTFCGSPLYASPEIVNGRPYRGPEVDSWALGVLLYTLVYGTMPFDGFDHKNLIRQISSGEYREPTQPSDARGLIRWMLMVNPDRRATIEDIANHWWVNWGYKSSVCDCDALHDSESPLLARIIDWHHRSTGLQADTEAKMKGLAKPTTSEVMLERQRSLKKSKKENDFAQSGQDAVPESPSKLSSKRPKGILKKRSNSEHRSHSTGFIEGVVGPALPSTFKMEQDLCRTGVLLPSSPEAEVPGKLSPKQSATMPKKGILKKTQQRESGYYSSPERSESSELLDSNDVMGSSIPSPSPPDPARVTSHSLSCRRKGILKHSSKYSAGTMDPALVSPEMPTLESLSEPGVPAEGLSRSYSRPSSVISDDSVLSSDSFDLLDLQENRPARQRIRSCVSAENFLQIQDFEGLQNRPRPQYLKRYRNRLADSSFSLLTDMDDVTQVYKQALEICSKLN

[7] = molecular target: T4, Mitogen-activated protein kinase kinase kinase 5 (Homo sapiens) (UniProt Q99683); conditions: at 1 µM
T4 sequence (whole entry): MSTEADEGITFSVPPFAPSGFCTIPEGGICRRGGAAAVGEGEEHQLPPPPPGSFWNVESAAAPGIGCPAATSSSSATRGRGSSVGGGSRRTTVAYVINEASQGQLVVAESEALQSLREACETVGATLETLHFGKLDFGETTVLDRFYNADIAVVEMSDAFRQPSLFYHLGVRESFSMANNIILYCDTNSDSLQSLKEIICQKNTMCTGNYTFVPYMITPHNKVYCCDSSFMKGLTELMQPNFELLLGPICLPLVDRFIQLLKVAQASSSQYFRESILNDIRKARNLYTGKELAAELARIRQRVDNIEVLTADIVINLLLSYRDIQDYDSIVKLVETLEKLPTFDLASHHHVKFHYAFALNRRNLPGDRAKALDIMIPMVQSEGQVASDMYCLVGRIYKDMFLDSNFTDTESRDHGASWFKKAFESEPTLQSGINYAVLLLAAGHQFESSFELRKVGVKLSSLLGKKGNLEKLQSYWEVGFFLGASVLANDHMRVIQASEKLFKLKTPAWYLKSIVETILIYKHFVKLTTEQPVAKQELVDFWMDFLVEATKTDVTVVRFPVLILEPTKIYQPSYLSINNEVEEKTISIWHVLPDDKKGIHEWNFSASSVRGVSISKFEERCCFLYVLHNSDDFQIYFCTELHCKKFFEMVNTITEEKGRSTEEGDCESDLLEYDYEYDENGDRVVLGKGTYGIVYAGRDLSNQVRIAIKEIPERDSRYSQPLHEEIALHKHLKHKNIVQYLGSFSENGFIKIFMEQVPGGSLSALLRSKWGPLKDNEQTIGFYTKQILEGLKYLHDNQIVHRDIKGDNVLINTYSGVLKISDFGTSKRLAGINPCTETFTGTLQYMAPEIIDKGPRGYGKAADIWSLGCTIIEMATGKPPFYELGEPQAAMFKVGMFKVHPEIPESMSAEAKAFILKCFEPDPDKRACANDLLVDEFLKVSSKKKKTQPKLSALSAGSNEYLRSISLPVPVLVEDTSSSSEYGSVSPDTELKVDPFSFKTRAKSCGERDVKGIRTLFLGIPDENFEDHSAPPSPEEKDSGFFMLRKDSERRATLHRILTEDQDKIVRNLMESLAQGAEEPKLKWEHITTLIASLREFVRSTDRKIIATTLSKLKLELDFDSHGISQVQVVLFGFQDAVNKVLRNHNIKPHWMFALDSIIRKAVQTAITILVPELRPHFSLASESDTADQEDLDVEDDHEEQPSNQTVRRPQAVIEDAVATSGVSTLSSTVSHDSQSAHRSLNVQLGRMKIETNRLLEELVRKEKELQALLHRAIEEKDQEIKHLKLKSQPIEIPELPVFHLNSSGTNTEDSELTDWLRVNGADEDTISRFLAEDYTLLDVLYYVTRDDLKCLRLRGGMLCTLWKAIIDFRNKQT

[8] = molecular target: Platelet-derived growth factor receptor beta (Homo sapiens) (UniProt P09619); conditions: at 10 µM
Platelet-derived growth factor receptor beta (Homo sapiens), sequence (P09619 whole entry): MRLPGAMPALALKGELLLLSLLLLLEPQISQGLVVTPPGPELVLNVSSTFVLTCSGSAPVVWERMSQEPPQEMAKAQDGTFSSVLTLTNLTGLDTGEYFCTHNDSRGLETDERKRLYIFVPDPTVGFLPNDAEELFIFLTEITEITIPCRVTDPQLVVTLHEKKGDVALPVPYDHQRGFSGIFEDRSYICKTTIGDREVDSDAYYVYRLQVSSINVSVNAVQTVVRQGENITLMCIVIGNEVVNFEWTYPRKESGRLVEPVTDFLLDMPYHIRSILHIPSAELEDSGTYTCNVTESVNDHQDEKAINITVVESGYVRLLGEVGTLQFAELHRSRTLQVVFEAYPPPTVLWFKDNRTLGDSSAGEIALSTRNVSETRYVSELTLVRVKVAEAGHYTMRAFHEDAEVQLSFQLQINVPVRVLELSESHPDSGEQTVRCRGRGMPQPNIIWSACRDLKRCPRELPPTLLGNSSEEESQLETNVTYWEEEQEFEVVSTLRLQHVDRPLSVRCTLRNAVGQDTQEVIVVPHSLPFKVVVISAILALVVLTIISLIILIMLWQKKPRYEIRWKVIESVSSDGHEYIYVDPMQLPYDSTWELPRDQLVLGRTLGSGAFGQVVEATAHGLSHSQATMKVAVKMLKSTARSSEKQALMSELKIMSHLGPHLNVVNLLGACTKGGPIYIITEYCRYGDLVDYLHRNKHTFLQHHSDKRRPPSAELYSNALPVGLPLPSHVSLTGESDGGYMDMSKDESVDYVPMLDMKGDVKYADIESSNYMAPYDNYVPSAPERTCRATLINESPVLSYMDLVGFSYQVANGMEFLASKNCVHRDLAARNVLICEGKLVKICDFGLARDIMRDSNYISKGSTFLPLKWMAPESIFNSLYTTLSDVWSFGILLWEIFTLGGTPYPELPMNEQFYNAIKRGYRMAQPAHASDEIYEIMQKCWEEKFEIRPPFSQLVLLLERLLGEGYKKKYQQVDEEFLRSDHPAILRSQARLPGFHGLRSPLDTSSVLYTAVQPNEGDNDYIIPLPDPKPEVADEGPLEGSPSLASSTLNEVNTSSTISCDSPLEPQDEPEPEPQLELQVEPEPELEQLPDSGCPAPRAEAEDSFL

[9] = molecular target: cAMP-dependent protein kinase catalytic subunit alpha (Homo sapiens) (UniProt P17612); conditions: at 1 µM
[10] = molecular target: cAMP-dependent protein kinase catalytic subunit alpha (Homo sapiens) (UniProt P17612); conditions: at 10 µM
[11] = molecular target: RAC-gamma serine/threonine-protein kinase (Homo sapiens) (UniProt Q9Y243); conditions: at 1 µM
RAC-gamma serine/threonine-protein kinase (Homo sapiens), sequence (Q9Y243 whole entry): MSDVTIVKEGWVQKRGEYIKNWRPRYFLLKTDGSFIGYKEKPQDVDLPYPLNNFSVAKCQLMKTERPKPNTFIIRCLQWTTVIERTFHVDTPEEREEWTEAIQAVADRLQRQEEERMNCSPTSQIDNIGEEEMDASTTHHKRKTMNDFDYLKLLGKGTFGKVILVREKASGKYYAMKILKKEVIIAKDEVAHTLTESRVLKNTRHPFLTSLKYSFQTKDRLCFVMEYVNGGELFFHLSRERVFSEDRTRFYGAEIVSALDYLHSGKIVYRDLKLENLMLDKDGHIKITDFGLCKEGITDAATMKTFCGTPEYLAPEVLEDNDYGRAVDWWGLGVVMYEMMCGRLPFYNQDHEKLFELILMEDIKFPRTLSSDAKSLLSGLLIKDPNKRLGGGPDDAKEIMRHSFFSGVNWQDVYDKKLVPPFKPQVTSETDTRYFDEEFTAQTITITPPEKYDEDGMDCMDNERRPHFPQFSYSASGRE

[12] = molecular target: RAC-gamma serine/threonine-protein kinase (Homo sapiens) (UniProt Q9Y243); conditions: at 10 µM
[13] = molecular target: T5, AMP-activated protein kinase, AMPK (Homo sapiens) (UniProt P54646+O43741+P54619+Q9UGJ0+Q9Y478+Q13131+Q9UGI9); conditions: at 1 µM
[14] = molecular target: T5, AMP-activated protein kinase, AMPK (Homo sapiens); conditions: at 10 µM
[15] = molecular target: T3, NUAK family SNF1-like kinase 1 (Homo sapiens); conditions: at 1 µM
[16] = molecular target: Platelet-derived growth factor receptor alpha (Homo sapiens) (UniProt P16234); conditions: at 1 µM
[17] = molecular target: Platelet-derived growth factor receptor alpha (Homo sapiens) (UniProt P16234); conditions: at 10 µM
[18] = molecular target: Platelet-derived growth factor receptor beta (Homo sapiens) (UniProt P09619); conditions: at 1 µM
[19] = molecular target: T6, 3-phosphoinositide-dependent protein kinase 1 (Homo sapiens) (UniProt O15530); conditions: at 1 µM
T6 sequence (whole entry): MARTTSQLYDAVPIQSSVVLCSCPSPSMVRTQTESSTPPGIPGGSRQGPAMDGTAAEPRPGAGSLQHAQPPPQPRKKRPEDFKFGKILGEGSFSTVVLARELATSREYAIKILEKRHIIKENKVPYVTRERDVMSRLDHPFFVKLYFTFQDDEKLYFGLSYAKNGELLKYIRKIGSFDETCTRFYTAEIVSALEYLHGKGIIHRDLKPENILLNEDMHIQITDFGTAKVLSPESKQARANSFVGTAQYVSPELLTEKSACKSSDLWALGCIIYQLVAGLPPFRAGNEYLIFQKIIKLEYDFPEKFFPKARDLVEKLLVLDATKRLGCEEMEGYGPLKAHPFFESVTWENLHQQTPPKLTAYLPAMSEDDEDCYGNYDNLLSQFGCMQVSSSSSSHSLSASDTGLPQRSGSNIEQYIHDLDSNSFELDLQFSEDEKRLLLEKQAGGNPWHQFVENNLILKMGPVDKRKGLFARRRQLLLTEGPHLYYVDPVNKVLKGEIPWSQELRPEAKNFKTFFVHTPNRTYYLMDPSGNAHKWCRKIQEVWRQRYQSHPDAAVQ

[20] = molecular target: T6, 3-phosphoinositide-dependent protein kinase 1 (Homo sapiens); conditions: at 10 µM

ALK tyrosine kinase receptor (Homo sapiens), sequence (Q9UM73 19-1620 limits assumed): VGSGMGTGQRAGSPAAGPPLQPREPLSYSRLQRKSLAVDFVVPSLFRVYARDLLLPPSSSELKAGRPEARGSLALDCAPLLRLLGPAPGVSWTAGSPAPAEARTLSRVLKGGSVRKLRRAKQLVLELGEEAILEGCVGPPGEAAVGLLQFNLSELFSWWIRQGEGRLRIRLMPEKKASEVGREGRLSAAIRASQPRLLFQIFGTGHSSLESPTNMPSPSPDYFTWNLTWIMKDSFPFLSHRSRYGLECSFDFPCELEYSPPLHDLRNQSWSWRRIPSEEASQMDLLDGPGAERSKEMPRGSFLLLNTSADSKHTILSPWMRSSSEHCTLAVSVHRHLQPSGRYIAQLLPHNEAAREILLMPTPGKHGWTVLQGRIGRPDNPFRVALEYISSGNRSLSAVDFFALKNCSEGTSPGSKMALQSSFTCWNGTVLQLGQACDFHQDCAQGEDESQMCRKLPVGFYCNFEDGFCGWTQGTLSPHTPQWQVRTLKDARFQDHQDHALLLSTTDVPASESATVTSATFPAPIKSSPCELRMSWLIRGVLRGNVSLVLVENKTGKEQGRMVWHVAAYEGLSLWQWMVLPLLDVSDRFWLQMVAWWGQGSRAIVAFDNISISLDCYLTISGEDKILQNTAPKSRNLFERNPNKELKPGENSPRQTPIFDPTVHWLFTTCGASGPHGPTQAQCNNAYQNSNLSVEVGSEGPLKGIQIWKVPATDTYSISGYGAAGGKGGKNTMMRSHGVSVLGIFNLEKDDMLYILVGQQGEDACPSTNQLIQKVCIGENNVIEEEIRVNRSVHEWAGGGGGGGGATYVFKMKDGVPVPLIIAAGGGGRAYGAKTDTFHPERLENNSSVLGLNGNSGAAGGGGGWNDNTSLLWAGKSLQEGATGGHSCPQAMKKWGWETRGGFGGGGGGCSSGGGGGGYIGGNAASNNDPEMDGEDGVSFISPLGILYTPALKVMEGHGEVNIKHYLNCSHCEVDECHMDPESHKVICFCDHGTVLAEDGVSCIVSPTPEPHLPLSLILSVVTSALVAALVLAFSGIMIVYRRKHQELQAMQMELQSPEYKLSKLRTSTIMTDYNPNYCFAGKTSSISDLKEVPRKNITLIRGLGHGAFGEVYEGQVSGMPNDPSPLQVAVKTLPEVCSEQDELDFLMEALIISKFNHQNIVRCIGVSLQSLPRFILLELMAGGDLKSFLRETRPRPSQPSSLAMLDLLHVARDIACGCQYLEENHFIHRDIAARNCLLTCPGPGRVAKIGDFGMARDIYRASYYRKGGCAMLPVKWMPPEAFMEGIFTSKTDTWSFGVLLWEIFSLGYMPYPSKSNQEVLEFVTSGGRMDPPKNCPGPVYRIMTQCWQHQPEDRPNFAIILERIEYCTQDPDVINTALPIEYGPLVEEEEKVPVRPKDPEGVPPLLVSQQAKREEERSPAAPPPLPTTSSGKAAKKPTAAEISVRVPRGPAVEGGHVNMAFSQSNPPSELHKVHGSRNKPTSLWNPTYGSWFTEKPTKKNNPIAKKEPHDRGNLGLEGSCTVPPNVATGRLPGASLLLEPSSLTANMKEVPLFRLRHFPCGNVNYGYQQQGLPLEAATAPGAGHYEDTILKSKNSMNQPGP

Structure (SMILES) | residual activity [1] [%] | residual activity [2] [%] | residual activity [3] [%] | residual activity [4] [%] | residual activity [5] [%] | residual activity [6] [%] | residual activity [7] [%] | residual activity [8] [%] | residual activity [9] [%] | residual activity [10] [%] | residual activity [11] [%] | residual activity [12] [%] | residual activity [13] [%] | residual activity [14] [%] | residual activity [15] [%] | residual activity [16] [%] | residual activity [17] [%] | residual activity [18] [%] | residual activity [19] [%] | residual activity [20] [%]
NC(=O)c1ccc(-c2nc(-c3ccc4c(c3)OCCO4)c(-c3ccccn3)[nH]2)cc1 | 52 | 31 | 0 | 90 | 92 | 91 | 98 | 75 | 92 | 96 | 98 | 94 | – | – | – | – | – | – | – | –
CCOC(=O)c1c(C)[nH]c(/C=C2\C(=O)Nc3ccccc32)c1C | 118 | 120 | 83 | 80 | 65 | 85 | – | 92 | – | – | – | – | 85 | 74 | 88 | 43 | 45 | 90 | – | –
Nc1ncnc2[nH]nc(Nc3ccc(F)cc3)c12 | 67 | 114 | 77 | 100 | 69 | 90 | – | 109 | – | 77 | – | 71 | 99 | 65 | 98 | 105 | 111 | 107 | 92 | 40
COc1cc2nccc(Oc3ccc(NC(=S)NC(=O)c4ccccc4C)cc3)c2cc1OC | 47 | 126 | 96 | 88 | 70 | 74 | 88 | 9 | 90 | – | 94 | 72 | – | – | 81 | 7 | 2 | 31 | – | –
Fc1ccc(-c2nc3n(c2-c2ccncc2)CCS3)cc1 | 94 | 100 | 29 | – | – | 90 | 96 | 128 | 94 | 84 | – | – | – | – | – | – | – | 123 | – | –
O=C1C(Cl)=C(N2C(=O)CCC2=O)C(=O)c2ccccc21 | 58 | 101 | 121 | 95 | 91 | 84 | 89 | 93 | 95 | 84 | 89 | 87 | 99 | 101 | 96 | – | – | 95 | – | –
O=C1NC(=O)C(c2c[nH]c3ccccc23)=C1c1c[nH]c2ccccc12 | 44 | 114 | 75 | 72 | 15 | 24 | – | 83 | – | 55 | 100 | 36 | 66 | 10 | 83 | – | 77 | – | 71 | 18
CN(C)S(=O)(=O)c1ccc2c(c1)/C(=C/c1cc3c([nH]1)CCCC3)C(=O)N2 | 29 | 111 | 56 | 43 | 29 | 3 | – | 90 | – | – | 92 | 88 | 45 | 37 | 10 | 33 | 29 | 80 | – | –
O=c1cc(N2CCOCC2)oc2c(-c3ccccc3)cccc12 | 53 | – | – | – | – | – | – | – | – | – | – | – | – | – | – | – | – | – | – | –
COc1ccc2c(c1)c(C1=C(c3c[nH]c4ccccc34)C(=O)NC1=O)cn2CCCN(C)C | 64 | – | 47 | 52 | 11 | 10 | – | 63 | 37 | 17 | 30 | 9 | 38 | 5 | 37 | 106 | 66 | – | 62 | 14
O=C(c1cc2cc(O)ccc2[nH]1)c1cc2cc(O)ccc2[nH]1 | 58 | 111 | – | 16 | 1 | 20 | – | 6 | 74 | – | – | – | 13 | 3 | 65 | 46 | 6 | 35 | 79 | 23
O=C1NC(=O)c2c1c1c3ccccc3[nH]c1n1cncc21 | 48 | 97 | – | 49 | 34 | 13 | 99 | 92 | 82 | 88 | 84 | 64 | 38 | 29 | 15 | 96 | 92 | 88 | 56 | 39
O=C1Cc2c([nH]c3ccc(Br)cc23)-c2ccccc2N1 | 56 | – | 72 | 75 | 44 | 2 | – | – | 89 | 94 | – | – | – | – | 13 | – | – | – | – | –
COc1ccc(CNC(=O)Nc2ncc([N+](=O)[O-])s2)cc1 | 64 | – | 109 | – | – | – | – | 100 | 109 | – | – | – | – | – | – | – | – | 101 | – | –
